Columns and labels:
Test in all cases: log2 ratio of Biotin-Ahx-Ub-VS probe labelling (fragment/DMSO); higher = less target engagement (more negative = stronger competition), active = hit call of the paper (q ≤ 0.05, log2 ratio ≤ -1)
Details in all cases: compound concentration: 200 uM; treatment time: 3 h
[1] = molecular target: T1, USP42 (UniProt Q9H9J4)
T1 sequence (whole entry): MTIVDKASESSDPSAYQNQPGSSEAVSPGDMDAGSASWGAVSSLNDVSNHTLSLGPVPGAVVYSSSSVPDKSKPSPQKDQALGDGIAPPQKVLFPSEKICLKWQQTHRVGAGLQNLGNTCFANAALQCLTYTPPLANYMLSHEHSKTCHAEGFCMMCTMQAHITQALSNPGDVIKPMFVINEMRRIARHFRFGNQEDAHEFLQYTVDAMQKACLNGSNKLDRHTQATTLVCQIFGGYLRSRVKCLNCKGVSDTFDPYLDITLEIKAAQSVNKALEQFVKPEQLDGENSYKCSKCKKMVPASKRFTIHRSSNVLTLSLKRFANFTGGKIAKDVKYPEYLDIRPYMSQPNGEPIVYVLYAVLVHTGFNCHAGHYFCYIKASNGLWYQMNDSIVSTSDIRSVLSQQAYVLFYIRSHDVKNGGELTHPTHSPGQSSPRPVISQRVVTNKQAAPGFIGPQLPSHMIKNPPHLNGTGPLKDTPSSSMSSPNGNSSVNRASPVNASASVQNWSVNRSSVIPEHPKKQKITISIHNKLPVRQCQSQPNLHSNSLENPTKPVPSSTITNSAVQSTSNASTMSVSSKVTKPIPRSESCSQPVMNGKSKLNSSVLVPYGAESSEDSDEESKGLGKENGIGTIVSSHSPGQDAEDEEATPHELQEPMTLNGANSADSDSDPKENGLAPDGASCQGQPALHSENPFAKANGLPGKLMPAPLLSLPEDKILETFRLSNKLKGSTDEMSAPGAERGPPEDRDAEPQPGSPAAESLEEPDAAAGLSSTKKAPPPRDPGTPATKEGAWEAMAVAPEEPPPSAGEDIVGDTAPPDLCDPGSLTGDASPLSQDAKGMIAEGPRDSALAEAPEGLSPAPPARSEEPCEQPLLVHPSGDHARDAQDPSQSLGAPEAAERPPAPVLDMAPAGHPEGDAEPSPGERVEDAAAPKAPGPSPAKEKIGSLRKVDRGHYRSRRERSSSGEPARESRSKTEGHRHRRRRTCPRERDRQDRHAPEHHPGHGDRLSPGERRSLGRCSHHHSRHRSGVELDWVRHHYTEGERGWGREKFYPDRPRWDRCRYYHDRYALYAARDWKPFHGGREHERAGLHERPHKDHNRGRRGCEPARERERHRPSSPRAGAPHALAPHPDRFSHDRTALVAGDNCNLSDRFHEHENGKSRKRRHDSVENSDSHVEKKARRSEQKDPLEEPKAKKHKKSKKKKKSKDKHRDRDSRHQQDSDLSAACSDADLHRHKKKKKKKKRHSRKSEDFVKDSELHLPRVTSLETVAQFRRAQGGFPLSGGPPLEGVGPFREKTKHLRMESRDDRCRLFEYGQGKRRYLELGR
How it was run: (§1)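 HEK293T lysate (495 µg per sample, in Tris/CHAPS/IGEPAL buffer with protease inhibitors) was exposed in triplicate for 3 h to fragment at 200 µM or to vehicle, then to Biotin-Ahx-Ub-VS at 0.5 µM final for 1 h. Labelled DUBs were enriched on NeutrAvidin, digested with LysC and trypsin, and analysed by diaPASEF LC-MS/MS. Spectronaut label-free quantities were normalised to the global median, and values are average log2 ratios of fragment over vehicle from an unpaired t-test. Only proteins with ≥2 unique peptides were used.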

[2] = molecular target: USP46 (UniProt P62068)
How it was run: as §1

[3] = molecular target: T2, USP47 (UniProt Q96K76)
T2 sequence (whole entry): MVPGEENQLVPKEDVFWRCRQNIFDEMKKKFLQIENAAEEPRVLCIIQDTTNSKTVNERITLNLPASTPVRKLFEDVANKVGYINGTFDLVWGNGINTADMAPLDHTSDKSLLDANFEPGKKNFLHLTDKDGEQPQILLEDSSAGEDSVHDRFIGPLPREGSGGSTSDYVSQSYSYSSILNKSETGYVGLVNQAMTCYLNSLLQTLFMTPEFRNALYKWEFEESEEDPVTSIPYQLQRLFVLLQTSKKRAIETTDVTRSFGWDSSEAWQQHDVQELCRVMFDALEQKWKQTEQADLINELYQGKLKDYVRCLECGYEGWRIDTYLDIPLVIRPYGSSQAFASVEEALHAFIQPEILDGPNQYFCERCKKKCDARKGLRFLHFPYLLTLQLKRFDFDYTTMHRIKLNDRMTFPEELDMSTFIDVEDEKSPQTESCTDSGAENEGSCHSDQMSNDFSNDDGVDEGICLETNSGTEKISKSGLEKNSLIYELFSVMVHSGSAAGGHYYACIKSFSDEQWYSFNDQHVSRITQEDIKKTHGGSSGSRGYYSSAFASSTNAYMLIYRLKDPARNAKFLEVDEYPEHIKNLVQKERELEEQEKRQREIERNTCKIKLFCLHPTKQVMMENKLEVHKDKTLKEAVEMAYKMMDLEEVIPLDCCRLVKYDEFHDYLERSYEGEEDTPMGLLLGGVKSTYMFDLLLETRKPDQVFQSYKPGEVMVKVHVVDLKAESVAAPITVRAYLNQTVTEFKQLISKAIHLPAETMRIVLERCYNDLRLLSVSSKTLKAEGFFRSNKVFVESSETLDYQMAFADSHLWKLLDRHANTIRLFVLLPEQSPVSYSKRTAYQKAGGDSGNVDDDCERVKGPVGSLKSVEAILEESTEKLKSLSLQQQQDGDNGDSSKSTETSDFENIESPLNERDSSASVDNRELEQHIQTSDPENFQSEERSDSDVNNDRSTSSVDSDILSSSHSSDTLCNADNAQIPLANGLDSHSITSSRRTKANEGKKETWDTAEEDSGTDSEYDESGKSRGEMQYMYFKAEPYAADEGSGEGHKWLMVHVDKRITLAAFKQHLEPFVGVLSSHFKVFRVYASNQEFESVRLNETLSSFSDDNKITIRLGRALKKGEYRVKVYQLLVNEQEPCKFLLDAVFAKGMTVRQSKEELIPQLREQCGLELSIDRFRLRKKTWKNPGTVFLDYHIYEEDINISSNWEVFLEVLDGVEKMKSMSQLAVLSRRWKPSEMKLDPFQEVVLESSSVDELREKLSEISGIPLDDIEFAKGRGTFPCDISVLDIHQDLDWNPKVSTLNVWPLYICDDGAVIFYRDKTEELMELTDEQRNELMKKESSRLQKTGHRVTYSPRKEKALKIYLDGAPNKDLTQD
How it was run: as §1

[4] = molecular target: T3, USP48 (UniProt Q86UV5)
T3 sequence (whole entry): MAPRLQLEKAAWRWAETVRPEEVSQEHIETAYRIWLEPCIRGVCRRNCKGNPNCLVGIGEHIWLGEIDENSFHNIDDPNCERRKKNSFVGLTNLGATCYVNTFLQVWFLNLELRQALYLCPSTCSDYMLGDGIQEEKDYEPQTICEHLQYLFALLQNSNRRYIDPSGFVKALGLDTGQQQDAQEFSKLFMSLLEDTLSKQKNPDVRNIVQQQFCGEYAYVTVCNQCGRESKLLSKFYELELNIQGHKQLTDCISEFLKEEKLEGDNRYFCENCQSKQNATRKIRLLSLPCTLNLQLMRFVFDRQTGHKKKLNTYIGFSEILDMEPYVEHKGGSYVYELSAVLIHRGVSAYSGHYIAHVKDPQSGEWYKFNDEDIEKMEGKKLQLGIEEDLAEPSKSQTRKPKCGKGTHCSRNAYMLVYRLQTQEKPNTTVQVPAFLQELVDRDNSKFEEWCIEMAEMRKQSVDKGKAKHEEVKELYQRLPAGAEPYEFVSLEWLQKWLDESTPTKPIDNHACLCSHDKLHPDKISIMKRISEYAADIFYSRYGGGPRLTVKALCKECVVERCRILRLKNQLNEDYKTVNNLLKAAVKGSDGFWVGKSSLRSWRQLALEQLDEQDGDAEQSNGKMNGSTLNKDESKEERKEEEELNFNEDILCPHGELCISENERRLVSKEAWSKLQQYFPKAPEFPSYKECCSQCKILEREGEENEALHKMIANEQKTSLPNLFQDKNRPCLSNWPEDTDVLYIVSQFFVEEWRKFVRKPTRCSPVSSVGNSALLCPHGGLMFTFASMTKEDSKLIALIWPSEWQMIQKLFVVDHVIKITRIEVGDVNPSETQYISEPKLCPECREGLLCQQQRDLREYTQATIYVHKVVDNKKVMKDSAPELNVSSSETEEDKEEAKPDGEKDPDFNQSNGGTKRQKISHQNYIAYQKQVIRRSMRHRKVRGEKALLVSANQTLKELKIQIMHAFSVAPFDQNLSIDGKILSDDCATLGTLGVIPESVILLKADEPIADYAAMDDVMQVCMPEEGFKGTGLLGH
How it was run: as §1

[5] = molecular target: T4, USP5 (UniProt P45974)
T4 sequence (whole entry): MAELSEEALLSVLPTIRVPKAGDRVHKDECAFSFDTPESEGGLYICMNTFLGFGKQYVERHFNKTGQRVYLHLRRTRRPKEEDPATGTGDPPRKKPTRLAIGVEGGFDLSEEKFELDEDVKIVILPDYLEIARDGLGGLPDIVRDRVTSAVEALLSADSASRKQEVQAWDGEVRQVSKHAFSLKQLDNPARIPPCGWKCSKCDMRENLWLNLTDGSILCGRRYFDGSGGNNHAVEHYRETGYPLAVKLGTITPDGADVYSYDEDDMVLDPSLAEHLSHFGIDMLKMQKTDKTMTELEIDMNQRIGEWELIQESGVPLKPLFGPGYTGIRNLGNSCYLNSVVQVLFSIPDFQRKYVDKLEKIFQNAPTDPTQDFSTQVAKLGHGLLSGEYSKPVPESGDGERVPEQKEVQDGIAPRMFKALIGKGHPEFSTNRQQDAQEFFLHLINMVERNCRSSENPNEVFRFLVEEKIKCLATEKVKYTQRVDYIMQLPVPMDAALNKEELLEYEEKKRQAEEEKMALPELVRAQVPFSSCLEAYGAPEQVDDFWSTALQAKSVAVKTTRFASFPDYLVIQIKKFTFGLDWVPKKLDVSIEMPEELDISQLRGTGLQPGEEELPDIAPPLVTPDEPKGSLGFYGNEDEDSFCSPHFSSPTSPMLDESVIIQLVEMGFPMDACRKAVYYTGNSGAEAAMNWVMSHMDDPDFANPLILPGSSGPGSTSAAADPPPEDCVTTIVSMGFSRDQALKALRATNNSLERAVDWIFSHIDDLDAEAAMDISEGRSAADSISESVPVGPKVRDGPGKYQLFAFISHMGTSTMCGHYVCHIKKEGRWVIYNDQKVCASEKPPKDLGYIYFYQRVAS
How it was run: as §1

[6] = molecular target: USP54 (UniProt Q70EL1)
How it was run: as §1

[7] = molecular target: USP7 (UniProt Q93009)
How it was run: as §1

[8] = molecular target: T5, USP8 (UniProt P40818)
T5 sequence (whole entry): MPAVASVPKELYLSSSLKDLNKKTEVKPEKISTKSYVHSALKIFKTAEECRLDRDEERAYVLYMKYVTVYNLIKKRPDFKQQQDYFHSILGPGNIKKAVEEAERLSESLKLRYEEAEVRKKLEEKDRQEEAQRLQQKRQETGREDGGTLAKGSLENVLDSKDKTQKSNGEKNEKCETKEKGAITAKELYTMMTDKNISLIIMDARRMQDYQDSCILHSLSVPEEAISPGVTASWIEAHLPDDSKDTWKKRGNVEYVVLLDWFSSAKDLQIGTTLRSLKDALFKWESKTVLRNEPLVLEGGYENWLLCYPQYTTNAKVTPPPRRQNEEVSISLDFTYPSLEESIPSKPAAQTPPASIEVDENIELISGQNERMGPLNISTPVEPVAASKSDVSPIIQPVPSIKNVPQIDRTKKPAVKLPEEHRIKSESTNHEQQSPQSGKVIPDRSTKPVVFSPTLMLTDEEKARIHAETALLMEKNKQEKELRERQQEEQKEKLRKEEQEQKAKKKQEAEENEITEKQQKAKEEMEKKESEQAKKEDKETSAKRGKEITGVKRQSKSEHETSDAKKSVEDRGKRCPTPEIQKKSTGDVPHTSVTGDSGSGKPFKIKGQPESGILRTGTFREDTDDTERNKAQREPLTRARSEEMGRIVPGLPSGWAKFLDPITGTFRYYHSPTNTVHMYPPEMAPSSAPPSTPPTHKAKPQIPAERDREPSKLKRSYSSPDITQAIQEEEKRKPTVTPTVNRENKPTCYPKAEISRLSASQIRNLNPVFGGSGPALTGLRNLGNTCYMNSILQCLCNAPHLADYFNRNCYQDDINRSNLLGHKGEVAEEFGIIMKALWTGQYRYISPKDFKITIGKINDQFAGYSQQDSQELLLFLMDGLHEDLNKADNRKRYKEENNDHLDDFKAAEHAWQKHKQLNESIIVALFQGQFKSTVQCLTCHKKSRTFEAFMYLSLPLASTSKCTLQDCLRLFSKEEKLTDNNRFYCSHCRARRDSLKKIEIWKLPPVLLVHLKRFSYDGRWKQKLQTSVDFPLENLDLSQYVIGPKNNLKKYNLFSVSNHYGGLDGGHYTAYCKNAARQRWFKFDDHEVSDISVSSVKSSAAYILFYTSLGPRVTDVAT
How it was run: as §1

[9] = molecular target: USP9X (UniProt Q93008)
How it was run: as §1

[10] = molecular target: UniProt O00487
How it was run: as §1

Measured: log2 ratio of Biotin-Ahx-Ub-VS probe labelling

Chain of UniProt O00487 (O00487 whole entry): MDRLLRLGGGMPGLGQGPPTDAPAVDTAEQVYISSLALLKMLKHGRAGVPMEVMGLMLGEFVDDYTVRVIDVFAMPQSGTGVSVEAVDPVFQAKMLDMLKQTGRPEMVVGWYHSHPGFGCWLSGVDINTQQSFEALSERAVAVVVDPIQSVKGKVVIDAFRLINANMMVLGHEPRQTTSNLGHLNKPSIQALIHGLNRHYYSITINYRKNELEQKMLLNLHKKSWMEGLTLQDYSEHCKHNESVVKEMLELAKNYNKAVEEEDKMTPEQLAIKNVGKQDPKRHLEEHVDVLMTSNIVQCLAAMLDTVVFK
Chain of USP7 (Q93009 whole entry, looked up): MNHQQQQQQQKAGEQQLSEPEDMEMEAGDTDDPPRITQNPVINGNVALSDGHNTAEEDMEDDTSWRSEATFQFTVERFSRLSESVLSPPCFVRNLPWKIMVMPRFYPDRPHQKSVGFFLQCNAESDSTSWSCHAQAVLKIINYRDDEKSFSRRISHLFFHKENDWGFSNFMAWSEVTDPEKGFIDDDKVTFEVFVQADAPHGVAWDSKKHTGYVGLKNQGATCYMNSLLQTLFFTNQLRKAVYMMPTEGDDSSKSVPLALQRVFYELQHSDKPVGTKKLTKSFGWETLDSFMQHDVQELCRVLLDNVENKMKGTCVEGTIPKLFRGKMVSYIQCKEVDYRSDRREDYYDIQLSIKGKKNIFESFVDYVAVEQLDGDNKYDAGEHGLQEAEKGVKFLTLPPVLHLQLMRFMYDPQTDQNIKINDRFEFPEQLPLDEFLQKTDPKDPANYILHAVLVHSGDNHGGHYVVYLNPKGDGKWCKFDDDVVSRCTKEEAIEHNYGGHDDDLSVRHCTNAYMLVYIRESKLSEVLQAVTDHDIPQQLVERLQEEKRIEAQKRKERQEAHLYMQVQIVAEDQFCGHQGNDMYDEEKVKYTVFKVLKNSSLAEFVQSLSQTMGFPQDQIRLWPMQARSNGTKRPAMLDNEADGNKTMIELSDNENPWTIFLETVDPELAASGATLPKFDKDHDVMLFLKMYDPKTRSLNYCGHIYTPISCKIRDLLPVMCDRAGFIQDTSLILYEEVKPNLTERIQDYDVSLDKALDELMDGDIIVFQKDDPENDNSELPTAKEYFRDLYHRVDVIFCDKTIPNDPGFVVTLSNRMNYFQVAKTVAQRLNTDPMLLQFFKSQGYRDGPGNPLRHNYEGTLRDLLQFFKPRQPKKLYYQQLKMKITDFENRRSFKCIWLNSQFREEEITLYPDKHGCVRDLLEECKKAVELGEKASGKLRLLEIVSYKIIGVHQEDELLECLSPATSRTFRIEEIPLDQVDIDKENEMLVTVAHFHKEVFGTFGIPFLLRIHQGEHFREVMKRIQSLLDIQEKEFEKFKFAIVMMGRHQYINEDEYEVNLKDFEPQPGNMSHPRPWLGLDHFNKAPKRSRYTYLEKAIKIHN
Chain of USP54 (Q70EL1 whole entry): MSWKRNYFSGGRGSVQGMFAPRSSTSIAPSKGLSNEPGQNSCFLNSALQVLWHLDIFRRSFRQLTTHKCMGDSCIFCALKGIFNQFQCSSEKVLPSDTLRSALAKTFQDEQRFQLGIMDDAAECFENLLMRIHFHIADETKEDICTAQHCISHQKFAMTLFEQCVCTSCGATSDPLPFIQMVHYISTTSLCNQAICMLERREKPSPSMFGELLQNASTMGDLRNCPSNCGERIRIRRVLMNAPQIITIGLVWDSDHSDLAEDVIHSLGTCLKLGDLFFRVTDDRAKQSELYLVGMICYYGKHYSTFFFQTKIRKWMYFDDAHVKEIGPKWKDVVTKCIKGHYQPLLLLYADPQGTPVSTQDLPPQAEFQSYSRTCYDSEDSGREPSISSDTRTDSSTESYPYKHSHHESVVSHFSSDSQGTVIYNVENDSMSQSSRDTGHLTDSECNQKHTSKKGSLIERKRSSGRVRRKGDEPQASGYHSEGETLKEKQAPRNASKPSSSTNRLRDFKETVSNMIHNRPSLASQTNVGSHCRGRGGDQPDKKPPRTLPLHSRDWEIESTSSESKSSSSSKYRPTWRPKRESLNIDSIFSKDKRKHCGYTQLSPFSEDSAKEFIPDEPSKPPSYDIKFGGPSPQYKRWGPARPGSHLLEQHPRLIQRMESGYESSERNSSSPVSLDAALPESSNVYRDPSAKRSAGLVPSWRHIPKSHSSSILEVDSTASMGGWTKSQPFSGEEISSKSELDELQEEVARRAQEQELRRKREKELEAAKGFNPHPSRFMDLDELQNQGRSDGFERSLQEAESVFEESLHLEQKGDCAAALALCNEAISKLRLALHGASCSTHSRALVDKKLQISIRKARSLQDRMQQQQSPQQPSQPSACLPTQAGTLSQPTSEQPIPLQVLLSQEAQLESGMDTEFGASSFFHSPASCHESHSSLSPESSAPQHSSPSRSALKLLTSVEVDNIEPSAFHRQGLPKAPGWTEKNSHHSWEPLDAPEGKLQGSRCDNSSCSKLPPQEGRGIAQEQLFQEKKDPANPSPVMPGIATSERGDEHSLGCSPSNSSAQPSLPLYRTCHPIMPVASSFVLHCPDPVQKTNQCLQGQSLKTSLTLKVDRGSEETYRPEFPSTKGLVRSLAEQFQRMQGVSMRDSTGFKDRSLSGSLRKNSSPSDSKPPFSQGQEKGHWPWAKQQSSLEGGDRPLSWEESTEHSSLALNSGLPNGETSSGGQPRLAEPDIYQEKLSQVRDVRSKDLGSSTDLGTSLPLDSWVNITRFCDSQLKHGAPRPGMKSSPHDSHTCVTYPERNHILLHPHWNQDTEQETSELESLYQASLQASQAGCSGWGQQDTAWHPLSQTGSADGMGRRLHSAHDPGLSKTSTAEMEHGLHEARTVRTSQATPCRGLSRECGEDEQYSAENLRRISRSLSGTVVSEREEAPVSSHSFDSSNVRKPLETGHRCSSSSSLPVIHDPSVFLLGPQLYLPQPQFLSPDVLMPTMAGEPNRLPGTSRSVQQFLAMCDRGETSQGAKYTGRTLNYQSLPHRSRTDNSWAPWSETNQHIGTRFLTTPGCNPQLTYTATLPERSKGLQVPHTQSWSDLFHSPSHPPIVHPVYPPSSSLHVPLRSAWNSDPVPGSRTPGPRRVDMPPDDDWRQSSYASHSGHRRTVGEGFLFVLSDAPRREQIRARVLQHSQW
Chain of USP46 (P62068 whole entry): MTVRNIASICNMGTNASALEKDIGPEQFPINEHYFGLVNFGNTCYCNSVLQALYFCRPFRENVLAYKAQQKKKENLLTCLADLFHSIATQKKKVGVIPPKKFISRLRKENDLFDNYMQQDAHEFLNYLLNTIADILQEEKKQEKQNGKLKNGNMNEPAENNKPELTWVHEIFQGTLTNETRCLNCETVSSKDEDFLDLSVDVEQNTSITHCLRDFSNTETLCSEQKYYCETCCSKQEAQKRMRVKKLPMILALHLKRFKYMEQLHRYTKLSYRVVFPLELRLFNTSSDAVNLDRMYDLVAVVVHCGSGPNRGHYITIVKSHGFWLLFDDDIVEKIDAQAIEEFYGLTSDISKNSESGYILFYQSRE

O=C(CCl)NCc1ccc(N2CCOCC2)c(F)c1
inactive: [1] 0.396 | [2] 0.00295 | [3] 0.00631 | [4] 0.132 | [5] 0.372 | [6] 0.657 | [7] -0.046 | [8] 0.129 | [9] -0.078 | [10] 0.0665

CC1CCc2onc(CNC(=O)CCl)c2C1 (stereo not given)
inactive: [1] 0.0513 | [2] 0.0919 | [3] -0.0836 | [4] 0.185 | [5] 0.386 | [6] 0.0792 | [7] -0.00387 | [8] -0.212 | [9] -0.154 | [10] 0.0127

Cl.O=C(CCl)N1CCc2ncncc2C1
inactive: [1] 0.0472 | [2] -0.292 | [3] -0.409 | [4] -0.0378 | [5] -0.0354 | [6] 0.253 | [7] -0.411 | [8] -0.218 | [9] -0.425 | [10] -0.0759

Cc1ccc(CN(CCO)C(=O)CCl)cc1
inactive: [1] -0.148 | [2] -0.105 | [3] -0.828 | [4] -0.292 | [5] -0.134 | [6] 0.222 | [7] -0.788 | [8] -0.664 | [9] -0.526 | [10] -0.0465
